12-LOX inh: ALOX12 (human) lipoxygenase inhibition. actives 1.1% (n = 580,000). purified 12hLO, xylenol orange hydroperoxide absorbance. P18054. Potency, µM (top dose mostly 108 µM), for inactives: top-dose activity change, negative = inhibition, most hits filed as inhibitors; note: potency is the fitted concentration of half-maximal effect
Target sequence (P18054 whole entry, looked up): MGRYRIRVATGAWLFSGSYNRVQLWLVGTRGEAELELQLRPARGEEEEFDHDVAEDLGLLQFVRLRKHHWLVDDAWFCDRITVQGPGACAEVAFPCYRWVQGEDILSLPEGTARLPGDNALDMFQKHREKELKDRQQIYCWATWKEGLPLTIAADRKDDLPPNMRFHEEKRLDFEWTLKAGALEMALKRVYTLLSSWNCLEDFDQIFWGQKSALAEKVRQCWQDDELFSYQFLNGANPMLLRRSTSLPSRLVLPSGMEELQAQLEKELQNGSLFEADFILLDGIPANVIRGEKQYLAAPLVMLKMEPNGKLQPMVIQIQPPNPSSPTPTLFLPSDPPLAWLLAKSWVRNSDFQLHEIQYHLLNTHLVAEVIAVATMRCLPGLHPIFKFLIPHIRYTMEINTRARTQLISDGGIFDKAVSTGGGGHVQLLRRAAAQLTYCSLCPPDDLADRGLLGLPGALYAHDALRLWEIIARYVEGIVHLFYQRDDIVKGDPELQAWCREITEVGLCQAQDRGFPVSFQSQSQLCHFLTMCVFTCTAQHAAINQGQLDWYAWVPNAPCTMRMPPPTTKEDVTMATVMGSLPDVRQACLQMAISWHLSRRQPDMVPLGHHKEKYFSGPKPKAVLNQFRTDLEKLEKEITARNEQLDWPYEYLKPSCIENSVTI
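Purified human 12hLO (150 nM final) in 25 mM Hepes, 0.01% Triton X-100, pH 7.0 was preincubated 15 min at room temperature with compound. Then 40 uM arachidonic acid was added, 30 min. Hydroperoxide was read by Fe-XO absorbance ratio 573/405 nm.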
HT1080 IDH1KD tx: toxicity to HT-1080 IDH1 knockdown cells (counter line) | HT-1080 IDH1 knockdown viability, ATP luminescence, 48 h | Potency, µM (top dose mostly 46.1 µM), for the others: at the highest dose activity, negative = toxicity, hits mostly cytotoxic | actives 2% (n = 360,000) | AID 686971;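 note: potency is the fitted concentration of half-maximal effect; 0% = DMSO wells and -100% = cell-free medium wells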
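Knockdown cells (IDH1KD HT-1080) received compounds 2 h after plating at 750 cells/well and were kept 48 h at 37 °C in 5% FBS RPMI. A CellTiter-Glo luminescence read gave % activity for curve fitting.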
HT1080NT lethal: kills 2HG-producing HT-1080-NT fibrosarcoma cells; HT-1080-NT fibrosarcoma viability, CellTiter-Glo ATP luminescence, 48 h; actives 1.6% (n = 360,000); Potency, µM (highest dose often 46.1 µM), without a hit: top-dose activity, negative = less viability, usual class: cytotoxic;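 note: NT is the 2HG producing partner of a matched IDH1 knockdown line; potency is the fitted concentration of half-maximal effect; 0% = DMSO-treated cells and -100% = media-only wells without cells; nearly all actives have a fitted effect of over 55% in size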
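Fibrosarcoma NT cells, 750 per well in 5% FBS RPMI, were exposed to compound for 48 hours. Viability: CellTiter-Glo luminescence.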
IL-1B inflam inh: inhibitors of inflammasome signaling (IL-1 beta secretion); activity change, % at 57.5 µM; actives 4.7% (n = 360,000); THP-1 LPS/ATP IL-1B secretion, AlphaLISA, 16 h; hits give low values; in the data active = activity change below about -50%; inconclusive = mostly about -30% to -49%
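THP-1 cells pretreated 1 hr with compounds (up to 57.5 uM final), then stimulated with LPS (250 ng/mL final) plus ATP (1.25 mM final); secreted IL-1B measured by AlphaLISA after 16 hr, decreased signal indicating inhibition.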
DT40 TDP1 CPT: growth inhibition of DT40 Tdp1-/-;hTDP1 cells with camptothecin (screen for TDP1 inhibitors); actives 12% (n = 420,000); AID 686979; chicken DT40 Tdp1-/-;hTDP1 cells + 20 nM CPT, ATP luminescence, 48 h; Potency, µM (doses to about 46.2 µM), for inactives: at the top dose activity change, negative = growth inhibition, hits mostly inhibitors; note: potency is the fitted concentration of half-maximal effect; nearly all actives have a fitted effect of over 55% in size
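Cell growth measured by CellTiter-Glo luminescence after a minimum 48 h, 37 C compound exposure with 20 nM CPT in Tdp1-knockout DT40 cells stably expressing hTDP1, seeded 400/well; qHTS titration format.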
DT40 TDP1 no CPT: qHTS for Inhibitors of human tyrosyl-DNA phosphodiesterase 1 (TDP1): qHTS in cells in absence of CPT; DT40 Tdp1-/- hTDP1 cells, no CPT, ATP luminescence, 48 h; Potency, µM (highest dose often 46.2 µM), inactives show at the highest dose activity change, negative = growth inhibition, most hits filed as inhibitors; actives 15% (n = 420,000); note: potency is the fitted concentration of half-maximal effect; nearly all actives have a fitted effect of over 55% in size
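Compound effects on proliferation are scored in DT40 Tdp1-/-;hTDP1 cells in the absence of CPT. ATP levels (CellTiter-Glo luminescence) are recorded after a ≥48 hr, 37 °C incubation.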
The depositor's hits bear a star; ? = inconclusive; . = not tested or not shown; [ ] = another dose, or the depositor's remark. This is one part of a sample in which hits are shown more often than they occur. Unless noted, calls come from the whole dose curve; as a rule, active = well fitted curve in the direction sought with a large enough effect; inconclusive = small, poorly fitted or top-dose-only effect, or another doubt; inactive = no such curve, though single readings can be large; an effect the other way counts as inactive or inconclusive. Unless noted, % is set by controls: 0 for no effect and ±100 for the full control effect.

SMILES | 12-LOX inh | HT1080 IDH1KD tx | HT1080NT lethal | IL-1B inflam inh | DT40 TDP1 CPT | DT40 TDP1 no CPT
CN1CCN(S(=O)(=O)c2ccc(NC(=O)Cn3cnc4ccccc4c3=O)cc2)CC1 | 2.3% | . | . | . | . | .
O=C(NCc1cccs1)c1cc2ccccc2oc1=O | -27.6% | . | . | . | . | .
NN1C(=O)/C(=C2/Sc3ccccc3N2CCCS(=O)(=O)O)SC1=S | 14.1µM* | 3.3% | -2.1% | -1.7 | 3.5% | -8.7%
CC1CCN(c2c(NCc3ccc(C(=O)N4c5ccccc5CC4C)cc3)c(=O)c2=O)CC1 (stereo not drawn) | ? | -3.5% | -11.9% | -1.4 | 18.4µM* | 23.1µM*
COc1ccc2cc1Nc1ccc(cc1)C[C@H](NCc1ccc(C)o1)C(=O)N(C)[C@@H](C(=O)NCc1ccccc1)C2 | -15.1% | . | . | . | . | .
O=c1[nH]c2cc3c(cc2cc1CN(Cc1nnnn1CC1CCCO1)C1CCCCC1)OCO3 (stereo not drawn) | -13.7% | -0.1% | 2.9% | -3.8 | ? | ?
Cn1nc(CC(=O)Nc2ccc(Cl)cc2)c2ccccc2c1=O | -12.4% | . | . | . | . | .
O=C(CCCn1c(=O)c2ccccc2n(CC(=O)NCc2ccco2)c1=O)NCc1ccco1 | 4.6% | 12.1% | 15.2% | -12.0 | -3.6% | ?
Cc1nnc(SCC(=O)NC2CCCc3c2cnn3-c2ccccc2F)o1 (stereo not drawn) | -1.3% | 0.7% | -0.5% | 5.7 | -5.9% | 18.9%
O=S(=O)(NCCc1nnc2ccc(SCc3ccccc3Cl)nn12)c1ccccc1 | -17.6% | . | . | . | 16.4µM* | 23.1µM*
CCSc1ncc(Cl)c(C(=O)Nc2ccccc2OC)n1 | 23.2% | 0.0% | 1.1% | 55.5 | -0.8% | 5.5%
COc1ccc2nc(N=Nc3ccc(O)c4ccccc34)sc2c1 | -13.9% | 5.8µM* | 7.31µM* | -0.2 | 1.3µM* | 1.3µM*
CSc1ccccc1-n1nnnc1SCC(=O)Nc1cc(C)ccc1C | 0.0% | -2.0% | 7.5% | -51.2* | -18.1% | ?
CCCOc1ccc(NC(=O)c2cccc(Cl)c2)c2cccnc12 | 25.1% | . | . | . | . | .
CNC(=O)NC(=O)COc1ccc(C(=O)c2ccc(F)cc2)cc1 | -0.5% | . | . | . | . | .
CCC(CC)c1nnc(NC(=O)c2cc([N+](=O)[O-])ccc2N2CCOCC2)s1 | ? | -4.4% | -8.4%[9.24 µM] | 1.2 | ? | 18.4µM*
Cc1cc(Nc2cccc(F)c2)n2nc(-c3ccco3)nc2n1 | 4.4% | . | . | . | 18.4µM* | ?
CC1(C)[C@H]2CC[C@@H](CN[S+](=O)([O-])c3ccccc3)[C@@H]1C2 | -28.6%[176 µM] | . | . | . | . | .
COC(=O)c1sccc1S(=O)(=O)N(CC(=O)Nc1cc(F)ccc1F)c1ccc(C)c(C)c1 | -10.6% | . | . | . | ? | 13µM*
CC(=O)Nc1ccc(NC(=O)COC(=O)/C(=C/c2ccccc2)n2nnnc2C)cc1 | -23.1% | ? | ? | -75.7* | 11.6µM* | 13µM*
Cc1cc2c(cc1C)-c1nnnn1C(N1CCCCC1)C(=O)N2 (stereo not drawn) | 7.5% | 0.6% | 1.0% | 28.6 | 14.6µM* | 9.2µM*
O=C(CS(=O)(=O)c1ccccc1)Nc1nnc(-c2cccs2)o1 | -0.8% | -9.2% | -7.9% | 6.1 | -14.9% | -16.9%
COCCCn1cnc2c(c1=O)c1nc3ccccc3nc1n2-c1ccc(C)cc1 | 106.8% | -5.2%[9.24 µM] | 4.3% | -17.2 | ? | ?
O=C(Cc1c[nH]c2ccccc12)N/N=C/c1ccccc1O | -19.0% | -6.2% | -27.2% | 155.6 | 16.4µM* | ?
COC(=O)C(=Nc1ccccc1)/C(C(=O)C(=O)N(C)c1ccccc1)=C(\O)c1ccccc1 | 12.6µM* | 9.7% | ? | -10.4 | 24.5% | 6.6%
SMILES | 12-LOX inh | HT1080 IDH1KD tx | HT1080NT lethal | IL-1B inflam inh | DT40 TDP1 CPT | DT40 TDP1 no CPT
C=CCN(c1ccccc1OC)S(=O)(=O)c1cccc(C(=O)NC2=NCCS2)c1 | 0.0% | 1.7% | 1.5% | -10.9 | ? | 23.1µM*
O=Cc1cccc(OCc2cccc3ccccc23)c1 | 4.5% | ? | ? | ? | 4.11µM* | 2.59µM*
NC(=O)C1CCN(C(=O)/C=C/c2ccc(C(F)(F)F)cc2)CC1 | -4.4% | . | . | . | . | .
Cc1csc(NC(=O)c2nc3c(o2)CCN(CC2CCCC2)CC3)n1 | 38.8%[176 µM] | . | . | . | . | .
COc1ccc(CC(=O)OCC(=O)Nc2cc(Cl)ccc2C)cc1 | -6.1% | -1.2% | 5.5% | 8.1 | -3.8% | -3.6%
COc1cccc(CN2CC[C@H]3COC(=O)N3c3cc(C)ccc3C2)c1 | 1.5%[176 µM] | . | . | . | . | .
Cc1cccc(C(=O)N2CCC(=O)N(C(COCc3cccc(C(F)(F)F)c3)Cc3ccccc3)CC2)c1 (stereo not drawn) | -8.2% | -27.8% | ? | ? | 29.1µM* | ?
Clc1cccc(-c2nc(-c3ccccn3)no2)c1 | 0.7% | ? | ? | 13.3 | -20.7% | ?
O=Cc1c[nH]c2cc(OCc3ccccc3)ccc12 | -17.4% | . | . | . | . | .
CCn1ccc(C(=O)N2CCCC(c3noc(COc4ccccc4F)n3)C2)n1 (stereo not drawn) | 24.0% | . | . | . | . | .
COc1ccc(Cn2c(C(=O)O)c(CNCCc3cc(OC)ccc3OC)c3ccc(C)cc32)cc1 | -19.2% | . | . | . | ? | 16.4µM*
Cc1ccc(-c2nc(-c3ccccn3)no2)cc1 | -10.2% | 6.51µM* | 5.17µM* | 0.0 | 7.31µM* | 8.2µM*
CCNc1cc(N2CCN(C3CCCCC3)CC2)c2noc3c2c1C(=O)c1ccccc1-3 | 3.4% | . | . | . | ? | ?
Cn1c(=O)c2c(nc(N3CCOCC3)n2Cc2cccc(Br)c2)n(C)c1=O | -0.1% | . | . | . | 9.2µM* | 5.8µM*
COc1ccc(N(CC(=O)Nc2ccc(C)cc2C)S(=O)(=O)c2c(C)n[nH]c2C)cc1 | 19.3% | ? | -16.0% | -0.9 | -10.9% | 18.4µM*

Source: PubChem BioAssay (National Center for Advancing Translational Sciences (NCATS))
